Compounds without any hit were thinned out: in the full panel of roughly 83,000, 20% have a hit.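 For each line, cells grew in 96-well plates with the test compound present at a single concentration for 48 hours.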 Calls of active or inactive are those of the source. How the source made its calls: active means growth percent below 10; inactive means the rest.
Tests used:
Assay in all cases: NCI-60 one-dose screen, 48 h (100 = growth as untreated, 0 = no growth, -100 = all killed)
K-562 leukemia = conditions: 10 µM unless noted
MALME-3M melanoma = conditions: 10 µM unless noted
MDA-MB-231 breast = conditions: 10 µM unless noted
RXF 393 renal = conditions: 10 µM unless noted
SF-268 CNS = conditions: 10 µM unless noted
SF-295 CNS = conditions: 10 µM unless noted
SF-539 CNS = conditions: 10 µM unless noted
UACC-257 melanoma = conditions: 10 µM unless noted
M14 melanoma = conditions: 10 µM unless noted
HCT-15 colon = conditions: 10 µM unless noted
HT29 colon = conditions: 10 µM unless noted
SNB-75 CNS = conditions: 10 µM unless noted
SNB-19 CNS = conditions: 10 µM unless noted
U251 CNS = conditions: 10 µM unless noted
PC-3 prostate = conditions: 10 µM unless noted
SK-MEL-5 melanoma = conditions: 10 µM unless noted
UACC-62 melanoma = conditions: 10 µM unless noted
LOX IMVI melanoma = conditions: 10 µM unless noted
SK-MEL-28 melanoma = conditions: 10 µM
SK-MEL-2 melanoma = conditions: 10 µM unless noted

| Structure (SMILES) | growth (K-562 leukemia) | growth (MALME-3M melanoma) | growth (MDA-MB-231 breast) | growth (RXF 393 renal) | growth (SF-268 CNS) | growth (SF-295 CNS) | growth (SF-539 CNS) | growth (UACC-257 melanoma) | growth (M14 melanoma) | growth (HCT-15 colon) | growth (HT29 colon) | growth (SNB-75 CNS) | growth (SNB-19 CNS) | growth (U251 CNS) | growth (PC-3 prostate) | growth (SK-MEL-5 melanoma) | growth (UACC-62 melanoma) | growth (LOX IMVI melanoma) | growth (SK-MEL-28 melanoma) | growth (SK-MEL-2 melanoma) |
| --- | --- | --- | --- | --- | --- | --- | --- | --- | --- | --- | --- | --- | --- | --- | --- | --- | --- | --- | --- | --- |
| COc1nccc2cc3c(=O)n4c(cc5ccccc54)c(=O)n3c12 | 91.9% (inactive) | 85.7% (inactive) | 90.3% (inactive) | 112% (inactive) | 101% (inactive) | 106% (inactive) | 104% (inactive) | 114% (inactive) | 97.2% (inactive) | 91.4% (inactive) | 112% (inactive) | 89.2% (inactive) | 108% (inactive) | 101% (inactive) | 87.8% (inactive) | 96.6% (inactive) | 101% (inactive) | 97.1% (inactive) | 109% (inactive) | 94.3% (inactive) |
| COc1ccc(CN2CCCC(C(=O)c3ccc(C(F)(F)F)cc3)C2)c(O)c1 (stereo not drawn) | 7.39% (active) | 12.7% (inactive) | 7.33% (active) | 20.4% (inactive) | 30.5% (inactive) | -20.8% (active) | 14.8% (inactive) | 40.1% (inactive) | 18.9% (inactive) | 25.7% (inactive) | 1.6% (active) | -1.83% (active) | 44.1% (inactive) | 18.5% (inactive) | 25.6% (inactive) | 19.6% (inactive) | 28.3% (inactive) | 25.5% (inactive) | 36.4% (inactive) | -43.2% (active) |
| CN1CCN(Cc2ccc(C(=O)Nc3cncc(C#Cc4cnc5cccnn45)c3)cc2C(F)(F)F)CC1 | 6.75% (active) | 28.3% (inactive) | 41% (inactive) | 50.5% (inactive) | 60.3% (inactive) | 80.2% (inactive) | 32.9% (inactive) | 19.2% (inactive) | 34.4% (inactive) | 38.8% (inactive) | 23% (inactive) | 96.9% (inactive) | 95% (inactive) | 65.2% (inactive) | 60.4% (inactive) | 74.3% (inactive) | 74.2% (inactive) | 56% (inactive) | 67% (inactive) | 31.8% (inactive) |
| CN1C(=O)N(C)C2(c3ccccc3)OC(=S)NC12c1ccccc1 (stereo not drawn) | 92.3% (inactive) | 97% (inactive) | 110% (inactive) | 114% (inactive) | 88.9% (inactive) | 93.3% (inactive) | 92.5% (inactive) | 94.7% (inactive) | 95.7% (inactive) | 100% (inactive) | 89.1% (inactive) | 87.6% (inactive) | 98.4% (inactive) | 98.7% (inactive) | 92.4% (inactive) | 104% (inactive) | 92.5% (inactive) | 98.7% (inactive) | 102% (inactive) | 102% (inactive) |
| COc1cc(/C=C2\CN(C)C/C(=C\c3cc(CN4CCCC4)c(O)c(OC)c3)C2=O)cc(CN2CCCC2)c1O | 19.4% (inactive) | 86% (inactive) | 58.9% (inactive) | 68.9% (inactive) | 61.3% (inactive) | 100% (inactive) | 68.2% (inactive) | 93.7% (inactive) | 99.1% (inactive) | 88% (inactive) | 25.6% (inactive) | 75.3% (inactive) | 74.7% (inactive) | 25.8% (inactive) | 76.8% (inactive) | 89.3% (inactive) | 81.7% (inactive) | 26.3% (inactive) | 90.7% (inactive) | 92.1% (inactive) |
| CN1C(=O)N(C)C2Nn3c(s/c(=C4\C(=O)N(CCc5ccccc5)c5ccccc54)c3=O)=NC21 (stereo not drawn) | 34.9% (inactive) | 85.1% (inactive) | 80.5% (inactive) | 64.1% (inactive) | 60.9% (inactive) | 72% (inactive) | 48.4% (inactive) | 62.3% (inactive) | 57.3% (inactive) | 44.6% (inactive) | 38.4% (inactive) | 48.2% (inactive) | 85.7% (inactive) | 77.8% (inactive) | 44.4% (inactive) | 27.4% (inactive) | 44.7% (inactive) | 54.8% (inactive) | 76.4% (inactive) | 69.3% (inactive) |
| COc1cc(CNC(=O)Cc2ccccc2)ccc1OCc1cn(-c2ccc(F)cc2)nn1 | 91.8% (inactive) | 114% (inactive) | 89.5% (inactive) | 125% (inactive) | 98.1% (inactive) | 101% (inactive) | 99.5% (inactive) | 97.7% (inactive) | 101% (inactive) | 106% (inactive) | 111% (inactive) | 91.7% (inactive) | 103% (inactive) | 97.3% (inactive) | 98.5% (inactive) | 89.1% (inactive) | 85.3% (inactive) | 99.6% (inactive) | 103% (inactive) | 101% (inactive) |
| O=Cc1cc2ccccc2nc1Nc1nccs1 | 109% (inactive) | 73.1% (inactive) | 68.6% (inactive) | 53.2% (inactive) | 54.8% (inactive) | 92.9% (inactive) | 87.3% (inactive) | 102% (inactive) | 101% (inactive) | 46.4% (inactive) | 33.9% (inactive) | 79.4% (inactive) | 71.6% (inactive) | 70.4% (inactive) | 49.5% (inactive) | 82.2% (inactive) | 84.5% (inactive) | 31.7% (inactive) | 104% (inactive) | 105% (inactive) |
| CC/C(=C(\CC)c1ccc(OCC[N+](C)(C)C)cc1)c1ccc(OC)cc1 | 30.4% (inactive) | 68.3% (inactive) | 71.9% (inactive) | 29% (inactive) | 61.2% (inactive) | 76.2% (inactive) | 59.9% (inactive) | 39% (inactive) | 58.1% (inactive) | 97.6% (inactive) | 39.5% (inactive) | 31.2% (inactive) | 27.1% (inactive) | 21.6% (inactive) | 41.6% (inactive) | 44.1% (inactive) | 42.2% (inactive) | 73.2% (inactive) | 76.7% (inactive) | 98.8% (inactive) |
| COC(=O)C1(C)CCC[C@]2(C)[C@H]3C[C@H]4C(C(C)C)=C[C@]3(CC[C@@H]12)[C@H]1[C@@H]4[C@@H](OCC#CCN2CCOCC2)CC[C@@H]1OCC#CCN1CCOCC1 (stereo partly drawn) | 70.3% (inactive) | 79.3% (inactive) | 77.2% (inactive) | 91.9% (inactive) | 83.7% (inactive) | 93.9% (inactive) | 86.2% (inactive) | 83.8% (inactive) | 81.6% (inactive) | 85.5% (inactive) | 77.6% (inactive) | 93.1% (inactive) | 79% (inactive) | 70.9% (inactive) | 53.9% (inactive) | 80.2% (inactive) | 61% (inactive) | 89% (inactive) | 90.5% (inactive) | 89.3% (inactive) |
| CCCCCCC(O)(c1ccc(F)cc1)C(CN1CCOCC1)c1ccccc1 (stereo not drawn) | 12.9% (inactive) | 24.5% (inactive) | 26.2% (inactive) | 20.6% (inactive) | 47.4% (inactive) | -21.5% (active) | 79.1% (inactive) | 57.2% (inactive) | 35.5% (inactive) | 28.1% (inactive) | 33.1% (inactive) | 32.8% (inactive) | 42% (inactive) | 28% (inactive) | 15.4% (inactive) | 52.8% (inactive) | 22.6% (inactive) | 29.5% (inactive) | 68.1% (inactive) | 36.4% (inactive) |
| C1CCN(c2nc(N3CCCCC3)nc(N3CCOCC3)n2)CC1 | 101% (inactive) | 100% (inactive) | 93.9% (inactive) | 107% (inactive) | 105% (inactive) | 111% (inactive) | 113% (inactive) | 97.1% (inactive) | 113% (inactive) | 105% (inactive) | 88.2% (inactive) | 81% (inactive) | 96.1% (inactive) | 101% (inactive) | 104% (inactive) | 101% (inactive) | 93% (inactive) | 98.7% (inactive) |  |  |
| CCCCN1CCN(c2ccc3nc(-c4ccc5nc(-c6ccc(OCC)cc6)[nH]c5c4)[nH]c3c2)CC1 | -29.1% (active) | 36% (inactive) | 111% (inactive) | 36.9% (inactive) | 77.1% (inactive) | 48.7% (inactive) | 67.9% (inactive) | 68.2% (inactive) | 32.7% (inactive) | 16.6% (inactive) | 21.4% (inactive) | 60% (inactive) | 85.3% (inactive) | 60.5% (inactive) | 56.7% (inactive) | 49.3% (inactive) | 59.9% (inactive) | -81% (active) | 61.6% (inactive) | 86.6% (inactive) |
| Clc1ccc(Nc2nnc(-c3ccc4c(c3)OCO4)o2)cc1 | 62.4% (inactive) | 99% (inactive) | 108% (inactive) | 130% (inactive) | 107% (inactive) | 115% (inactive) | 104% (inactive) | 100% (inactive) | 102% (inactive) | 95.8% (inactive) | 95% (inactive) | 121% (inactive) | 99% (inactive) | 102% (inactive) | 107% (inactive) | 104% (inactive) | 88.9% (inactive) | 89.9% (inactive) | 114% (inactive) | 102% (inactive) |

Source: PubChem BioAssay (NCI)
